Experimental data from the supplement of paper PMC11732987, “Enantioselective OTUD7B fragment discovery through chemoproteomics screening and high-throughput optimisation” (Communications Chemistry, 2025).

Legend:
Assay in all cases: log2 ratio of Biotin-Ahx-Ub-VS probe labelling (fragment/DMSO); higher = less target engagement (more negative = stronger competition), active = hit call of the paper (q ≤ 0.05, log2 ratio ≤ -1)
Conditions in all cases: compound concentration: 200 uM; treatment time: 3 h
USP34 = USP34 (UniProt Q70CQ2)
Chain of USP34 (Q70CQ2 whole entry, the tested form may be a part): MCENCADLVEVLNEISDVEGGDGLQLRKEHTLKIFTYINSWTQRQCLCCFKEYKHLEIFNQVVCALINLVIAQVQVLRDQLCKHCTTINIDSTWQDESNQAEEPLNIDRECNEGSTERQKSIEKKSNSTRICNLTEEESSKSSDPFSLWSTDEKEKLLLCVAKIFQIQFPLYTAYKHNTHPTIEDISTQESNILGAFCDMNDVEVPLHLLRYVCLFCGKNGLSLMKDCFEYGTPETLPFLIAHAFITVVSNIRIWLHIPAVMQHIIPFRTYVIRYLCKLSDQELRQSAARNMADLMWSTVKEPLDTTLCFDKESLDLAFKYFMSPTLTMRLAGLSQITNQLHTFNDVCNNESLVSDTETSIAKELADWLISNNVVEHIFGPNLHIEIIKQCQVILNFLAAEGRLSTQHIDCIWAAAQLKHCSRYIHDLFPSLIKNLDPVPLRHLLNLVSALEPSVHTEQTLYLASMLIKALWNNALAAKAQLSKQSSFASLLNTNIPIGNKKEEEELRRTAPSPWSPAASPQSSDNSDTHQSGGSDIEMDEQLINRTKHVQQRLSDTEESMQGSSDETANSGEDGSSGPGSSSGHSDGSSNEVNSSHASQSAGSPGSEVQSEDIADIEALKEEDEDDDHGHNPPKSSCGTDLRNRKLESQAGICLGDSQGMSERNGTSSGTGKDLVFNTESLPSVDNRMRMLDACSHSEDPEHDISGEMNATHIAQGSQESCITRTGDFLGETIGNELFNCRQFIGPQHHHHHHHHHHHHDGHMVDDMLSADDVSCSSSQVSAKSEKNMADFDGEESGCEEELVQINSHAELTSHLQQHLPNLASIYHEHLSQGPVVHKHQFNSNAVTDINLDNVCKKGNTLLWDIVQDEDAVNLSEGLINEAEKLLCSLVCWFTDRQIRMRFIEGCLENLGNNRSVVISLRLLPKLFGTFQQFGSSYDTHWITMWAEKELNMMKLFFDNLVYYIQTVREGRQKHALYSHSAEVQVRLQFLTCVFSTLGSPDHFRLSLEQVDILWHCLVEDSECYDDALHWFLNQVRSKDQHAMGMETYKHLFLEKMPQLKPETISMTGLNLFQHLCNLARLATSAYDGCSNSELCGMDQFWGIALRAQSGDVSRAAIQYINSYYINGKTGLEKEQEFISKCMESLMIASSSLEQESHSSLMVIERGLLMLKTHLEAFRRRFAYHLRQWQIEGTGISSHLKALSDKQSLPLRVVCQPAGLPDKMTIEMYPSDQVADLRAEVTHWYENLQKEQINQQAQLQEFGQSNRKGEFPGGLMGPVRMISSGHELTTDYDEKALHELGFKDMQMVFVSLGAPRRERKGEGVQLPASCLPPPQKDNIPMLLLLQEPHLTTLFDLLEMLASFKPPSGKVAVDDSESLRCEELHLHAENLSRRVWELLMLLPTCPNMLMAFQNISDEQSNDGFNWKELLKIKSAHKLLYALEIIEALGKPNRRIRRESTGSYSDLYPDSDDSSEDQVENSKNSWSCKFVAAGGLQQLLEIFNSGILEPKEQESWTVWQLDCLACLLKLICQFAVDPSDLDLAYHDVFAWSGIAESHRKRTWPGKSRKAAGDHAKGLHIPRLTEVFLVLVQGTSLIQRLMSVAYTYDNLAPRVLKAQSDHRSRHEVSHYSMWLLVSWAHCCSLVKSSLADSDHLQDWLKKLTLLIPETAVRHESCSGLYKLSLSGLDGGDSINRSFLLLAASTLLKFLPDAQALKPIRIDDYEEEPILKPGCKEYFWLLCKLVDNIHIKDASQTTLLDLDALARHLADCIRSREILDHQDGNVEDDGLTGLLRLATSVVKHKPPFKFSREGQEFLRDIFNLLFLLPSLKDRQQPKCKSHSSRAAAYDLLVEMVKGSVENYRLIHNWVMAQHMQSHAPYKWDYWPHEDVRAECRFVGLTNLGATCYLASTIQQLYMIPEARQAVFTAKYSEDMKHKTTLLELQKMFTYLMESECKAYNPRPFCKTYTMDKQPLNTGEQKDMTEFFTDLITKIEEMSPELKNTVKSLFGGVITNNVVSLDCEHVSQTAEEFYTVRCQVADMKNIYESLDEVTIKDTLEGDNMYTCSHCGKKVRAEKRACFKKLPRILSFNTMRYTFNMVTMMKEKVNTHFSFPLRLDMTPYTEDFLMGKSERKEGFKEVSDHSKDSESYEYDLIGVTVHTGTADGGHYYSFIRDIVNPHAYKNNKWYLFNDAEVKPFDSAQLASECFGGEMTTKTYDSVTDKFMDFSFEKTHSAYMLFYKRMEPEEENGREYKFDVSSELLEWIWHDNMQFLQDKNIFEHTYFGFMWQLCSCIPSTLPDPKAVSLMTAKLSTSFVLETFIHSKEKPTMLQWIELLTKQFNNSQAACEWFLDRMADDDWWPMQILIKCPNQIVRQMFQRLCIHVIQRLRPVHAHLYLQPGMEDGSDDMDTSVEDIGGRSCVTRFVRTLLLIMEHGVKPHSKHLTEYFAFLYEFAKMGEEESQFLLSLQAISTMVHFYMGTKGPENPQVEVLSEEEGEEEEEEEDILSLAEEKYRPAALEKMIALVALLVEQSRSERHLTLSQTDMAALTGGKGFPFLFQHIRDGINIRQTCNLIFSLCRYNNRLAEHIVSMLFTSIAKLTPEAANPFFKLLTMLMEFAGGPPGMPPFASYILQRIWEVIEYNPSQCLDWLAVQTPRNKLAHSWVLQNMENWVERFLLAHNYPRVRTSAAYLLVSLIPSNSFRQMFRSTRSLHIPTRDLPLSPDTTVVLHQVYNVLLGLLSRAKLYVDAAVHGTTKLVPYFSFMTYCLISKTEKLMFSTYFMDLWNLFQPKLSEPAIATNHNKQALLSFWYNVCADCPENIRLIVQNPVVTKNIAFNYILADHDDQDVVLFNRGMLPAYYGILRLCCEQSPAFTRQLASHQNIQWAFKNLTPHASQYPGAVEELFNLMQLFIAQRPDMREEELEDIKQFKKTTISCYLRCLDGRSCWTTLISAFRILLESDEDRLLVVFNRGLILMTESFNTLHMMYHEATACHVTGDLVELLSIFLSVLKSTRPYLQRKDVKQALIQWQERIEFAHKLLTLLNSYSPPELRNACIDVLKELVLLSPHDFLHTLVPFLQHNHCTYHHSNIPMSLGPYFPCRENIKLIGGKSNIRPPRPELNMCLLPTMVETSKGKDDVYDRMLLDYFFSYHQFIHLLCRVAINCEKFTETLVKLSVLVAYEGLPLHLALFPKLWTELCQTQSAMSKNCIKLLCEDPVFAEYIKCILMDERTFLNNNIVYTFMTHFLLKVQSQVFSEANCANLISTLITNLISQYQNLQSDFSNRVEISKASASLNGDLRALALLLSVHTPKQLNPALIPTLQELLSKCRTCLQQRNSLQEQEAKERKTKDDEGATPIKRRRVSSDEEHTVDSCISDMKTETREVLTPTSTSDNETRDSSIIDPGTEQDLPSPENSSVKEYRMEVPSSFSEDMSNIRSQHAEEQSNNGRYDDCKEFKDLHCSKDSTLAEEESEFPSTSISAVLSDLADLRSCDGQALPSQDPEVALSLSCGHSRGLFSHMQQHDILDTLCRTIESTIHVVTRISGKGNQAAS
In short: (§1)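 Each value is an average log2 ratio of fragment to vehicle, tested by unpaired t-test. The underlying Spectronaut label-free quantities were global-median-normalised, and only proteins with ≥2 unique peptides were included. Triplicate HEK293T lysate samples (495 µg) were exposed to fragment at 200 µM or vehicle for 3 h, then to Biotin-Ahx-Ub-VS at 0.5 µM final for 1 h, before NeutrAvidin enrichment of labelled DUBs, LysC and trypsin digestion, and diaPASEF LC-MS/MS.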

USP36 = target: T1, USP36 (UniProt Q9P275)
T1 sequence (whole entry): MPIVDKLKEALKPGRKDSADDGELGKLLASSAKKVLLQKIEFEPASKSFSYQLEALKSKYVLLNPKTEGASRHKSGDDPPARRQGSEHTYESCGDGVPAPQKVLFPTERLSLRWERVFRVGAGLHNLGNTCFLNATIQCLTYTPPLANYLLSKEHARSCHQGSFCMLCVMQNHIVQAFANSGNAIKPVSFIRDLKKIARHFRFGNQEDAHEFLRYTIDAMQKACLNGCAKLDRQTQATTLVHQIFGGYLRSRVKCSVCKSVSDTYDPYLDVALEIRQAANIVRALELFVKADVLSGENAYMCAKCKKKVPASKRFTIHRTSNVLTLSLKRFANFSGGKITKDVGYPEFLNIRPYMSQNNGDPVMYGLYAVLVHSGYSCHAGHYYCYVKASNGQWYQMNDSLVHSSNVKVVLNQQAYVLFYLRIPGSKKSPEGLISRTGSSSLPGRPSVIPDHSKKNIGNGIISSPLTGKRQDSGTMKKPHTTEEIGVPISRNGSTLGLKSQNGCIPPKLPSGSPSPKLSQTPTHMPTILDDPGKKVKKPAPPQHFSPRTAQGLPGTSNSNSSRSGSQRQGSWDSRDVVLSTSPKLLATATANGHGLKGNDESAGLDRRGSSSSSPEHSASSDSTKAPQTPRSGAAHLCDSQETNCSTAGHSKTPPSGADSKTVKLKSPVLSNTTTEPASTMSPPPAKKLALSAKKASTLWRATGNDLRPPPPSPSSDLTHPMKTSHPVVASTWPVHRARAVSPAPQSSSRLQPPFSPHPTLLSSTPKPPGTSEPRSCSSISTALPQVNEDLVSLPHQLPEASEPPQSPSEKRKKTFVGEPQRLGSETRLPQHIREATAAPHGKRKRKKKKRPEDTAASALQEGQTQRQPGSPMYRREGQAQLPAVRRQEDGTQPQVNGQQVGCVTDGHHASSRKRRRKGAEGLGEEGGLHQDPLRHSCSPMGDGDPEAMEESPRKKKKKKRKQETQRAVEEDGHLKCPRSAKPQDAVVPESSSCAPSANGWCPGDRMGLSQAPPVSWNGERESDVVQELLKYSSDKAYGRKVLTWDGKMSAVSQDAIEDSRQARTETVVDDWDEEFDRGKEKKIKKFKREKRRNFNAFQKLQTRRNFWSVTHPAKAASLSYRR
In short: as §1

USP38 = target: T2, USP38 (UniProt Q8NB14)
T2 sequence (whole entry): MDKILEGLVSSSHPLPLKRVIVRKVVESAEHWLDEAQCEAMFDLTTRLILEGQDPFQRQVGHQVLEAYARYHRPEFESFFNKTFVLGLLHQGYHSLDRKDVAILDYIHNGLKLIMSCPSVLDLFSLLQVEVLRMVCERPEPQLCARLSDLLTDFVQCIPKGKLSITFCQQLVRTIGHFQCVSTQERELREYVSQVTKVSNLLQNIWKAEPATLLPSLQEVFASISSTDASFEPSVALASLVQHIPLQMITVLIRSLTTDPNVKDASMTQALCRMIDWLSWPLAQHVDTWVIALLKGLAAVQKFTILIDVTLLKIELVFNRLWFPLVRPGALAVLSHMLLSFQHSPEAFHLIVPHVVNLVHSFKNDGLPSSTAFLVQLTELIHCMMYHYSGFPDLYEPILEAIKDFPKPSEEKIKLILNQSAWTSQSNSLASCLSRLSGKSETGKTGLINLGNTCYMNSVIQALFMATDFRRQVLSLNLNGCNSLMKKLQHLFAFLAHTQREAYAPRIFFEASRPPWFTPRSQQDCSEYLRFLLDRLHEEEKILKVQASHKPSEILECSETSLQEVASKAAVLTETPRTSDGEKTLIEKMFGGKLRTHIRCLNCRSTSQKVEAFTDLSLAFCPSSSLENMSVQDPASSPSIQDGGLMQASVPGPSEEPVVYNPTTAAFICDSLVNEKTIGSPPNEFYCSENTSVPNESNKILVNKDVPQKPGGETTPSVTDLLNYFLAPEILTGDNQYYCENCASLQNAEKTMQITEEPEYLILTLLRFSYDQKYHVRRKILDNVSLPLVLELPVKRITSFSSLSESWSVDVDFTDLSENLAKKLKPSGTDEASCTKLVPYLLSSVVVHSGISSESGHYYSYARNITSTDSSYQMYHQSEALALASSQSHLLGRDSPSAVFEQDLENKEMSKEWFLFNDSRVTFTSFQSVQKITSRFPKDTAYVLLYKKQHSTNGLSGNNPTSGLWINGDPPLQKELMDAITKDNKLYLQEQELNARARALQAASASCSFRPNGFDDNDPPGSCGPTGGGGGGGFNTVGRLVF
In short: as §1

USP39 = target: T3, USP39 (UniProt Q53GS9)
T3 sequence (whole entry): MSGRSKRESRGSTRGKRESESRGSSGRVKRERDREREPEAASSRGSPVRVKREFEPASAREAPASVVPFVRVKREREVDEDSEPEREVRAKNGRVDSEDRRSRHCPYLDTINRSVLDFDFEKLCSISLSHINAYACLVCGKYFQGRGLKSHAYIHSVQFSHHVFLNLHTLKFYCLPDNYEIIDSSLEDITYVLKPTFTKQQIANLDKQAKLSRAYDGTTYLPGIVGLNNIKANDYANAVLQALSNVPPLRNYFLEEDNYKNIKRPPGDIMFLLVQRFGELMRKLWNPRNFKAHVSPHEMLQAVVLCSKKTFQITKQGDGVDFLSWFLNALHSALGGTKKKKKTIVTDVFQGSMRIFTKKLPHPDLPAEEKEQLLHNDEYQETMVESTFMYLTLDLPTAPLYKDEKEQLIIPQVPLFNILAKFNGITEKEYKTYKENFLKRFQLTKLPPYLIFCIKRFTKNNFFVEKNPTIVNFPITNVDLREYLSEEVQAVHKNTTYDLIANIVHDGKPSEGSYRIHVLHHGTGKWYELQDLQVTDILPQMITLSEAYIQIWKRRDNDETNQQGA
In short: as §1

USP4 = target: T4, USP4 (UniProt Q13107)
T4 sequence (whole entry): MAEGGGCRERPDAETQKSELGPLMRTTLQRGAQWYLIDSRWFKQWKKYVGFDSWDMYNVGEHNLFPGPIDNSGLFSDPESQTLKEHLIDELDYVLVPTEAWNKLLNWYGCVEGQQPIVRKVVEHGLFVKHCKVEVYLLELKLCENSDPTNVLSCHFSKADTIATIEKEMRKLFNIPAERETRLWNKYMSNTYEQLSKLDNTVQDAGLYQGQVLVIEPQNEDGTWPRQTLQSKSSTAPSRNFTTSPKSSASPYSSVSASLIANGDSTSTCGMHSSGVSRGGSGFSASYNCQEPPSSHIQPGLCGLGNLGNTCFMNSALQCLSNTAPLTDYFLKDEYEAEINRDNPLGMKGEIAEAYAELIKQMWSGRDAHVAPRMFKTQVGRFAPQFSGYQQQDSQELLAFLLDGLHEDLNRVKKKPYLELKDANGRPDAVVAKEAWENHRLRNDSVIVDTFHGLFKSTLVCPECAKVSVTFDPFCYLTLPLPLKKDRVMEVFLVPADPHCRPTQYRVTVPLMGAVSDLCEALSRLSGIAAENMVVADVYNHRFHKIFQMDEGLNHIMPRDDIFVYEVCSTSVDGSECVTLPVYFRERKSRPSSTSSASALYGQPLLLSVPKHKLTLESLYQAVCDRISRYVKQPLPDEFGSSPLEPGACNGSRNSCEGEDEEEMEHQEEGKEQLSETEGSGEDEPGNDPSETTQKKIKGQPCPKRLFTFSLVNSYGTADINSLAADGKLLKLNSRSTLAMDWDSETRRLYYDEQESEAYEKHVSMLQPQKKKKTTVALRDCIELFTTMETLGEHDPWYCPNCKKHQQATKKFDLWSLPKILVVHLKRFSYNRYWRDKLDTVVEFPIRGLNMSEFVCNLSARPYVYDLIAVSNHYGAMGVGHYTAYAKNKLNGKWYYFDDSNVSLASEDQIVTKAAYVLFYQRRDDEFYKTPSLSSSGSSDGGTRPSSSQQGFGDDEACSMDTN
In short: as §1

Measured: log2 ratio of Biotin-Ahx-Ub-VS probe labelling

CNC(=O)C1(NC(=O)CCl)CCCCC1
inactive: USP34 0.0737 | USP36 0.00681 | USP38 0.142 | USP39 0.392 | USP4 0.249
